This is a sample that favours compounds with a hit; in the whole collection about 1.5% have one here.
HePTP inhibitor = inhibitors of human HePTP phosphatase, primary screen, biochemical, absorbance, leukemia target; recombinant HePTP phosphatase activity, OD absorbance; inhibition, % at 20 µM; 110,000 tested, 0.64% active; AID 521, 2006; in the data active means inhibition above about 50%;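 further: plate controls were vehicle for no effect and reference inhibitor for full effect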
CD11b adhes enh = enhancers of CD11b/CD18 adhesion to fibrinogen, primary screen, K562 cells, luminescence; Integrin beta-2 (Homo sapiens) + Integrin alpha-M (Homo sapiens), P05107+P11215; ATPlite luminescence; activation, % at 10 µM; 93,000 tested, 0.07% active;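 active means 10 µM primary screen giving 50% or more activity, confirmed by 40% or more on retest at that dose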
Mac1 fbg inh = inhibitors of CD11b/CD18 adhesion to fibrinogen, primary screen, K562 cells, luminescence. inhibition, % at 10 µM. ATPlite luminescence; Mn2+ added to activate the integrin. 93,000 tested, 0.54% active. Integrin beta-2 (Homo sapiens) + Integrin alpha-M (Homo sapiens), P05107+P11215. AID 1497, 2009;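 active means primary inhibition of 50% or more at 10 µM, then 40% or more on retest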
PLAP act = PLAP enzyme activators, biochemical, luminescence, HTS; Alkaline phosphatase, placental type (Homo sapiens), P05187; purified PLAP enzyme, luminescent substrate read-out; active compounds read high; AID 696, 2007; 96,000 tested, 1.2% active; activation fold at 20 µM; in the data active means activation fold above about 2
The depositor's hits bear a star.

CCOC(=O)C1=C(C)NC2=C(C(=O)CC(C)(C)C2)C1c1ccc(N2CCOCC2)cc1 (centres undefined) was read as HePTP inhibitor -7.
For O=C(CSCC(=O)N1CCN(c2ccccc2)CC1)Nc1nc(-c2ccc(Cl)s2)cs1 the results were CD11b adhes enh -9, Mac1 fbg inh 73 and PLAP act 1.6.
`Cc1ccc(C23CC4CC(CC(C(=O)Nc5ccc(F)cc5F)(C4)C2)C3)cc1` gave HePTP inhibitor 72*.
`CCOc1cc(/C=C/C(=O)O)cc(I)c1OC` gave HePTP inhibitor -9.
For CCCCOC(=O)c1ccc(NC(=O)c2c(Cl)ccc(Cl)c2OC)cc1 the results were HePTP inhibitor -4.
For CC1CC(Nc2ccccc2)c2ccccc2N1C(=O)c1ccc(Cl)c(Cl)c1 (centres undefined) the results were HePTP inhibitor 10.
`CCCOC(=O)c1ccc(Oc2c(-c3ccc(OCC)cc3O)n[nH]c2C)cc1` gave HePTP inhibitor 2, CD11b adhes enh 2, Mac1 fbg inh 24 and PLAP act 2.2*.
For COc1ccc(C2/C(=C(\O)c3ccc(C)cc3)C(=O)C(=O)N2CCCC(=O)O)c(OC)c1 (centres undefined) the results were HePTP inhibitor -14.
`COc1cc(/C=N/NC(=S)Nc2cccc(S(=O)(=O)N(C)C)c2)cc(OC)c1O` gave CD11b adhes enh 2 and Mac1 fbg inh 13.
COc1ccc(CCN(C(=O)/C=C/C(=O)O)C2CC(=O)N(c3ccc(F)cc3)C2=O)cc1 (centres undefined) was read as HePTP inhibitor 7.
Screening CC(C)n1c(N2CCN(CC(=O)NCc3cccs3)CC2)nc2ccccc21 returned HePTP inhibitor 5, CD11b adhes enh 2, Mac1 fbg inh -12 and PLAP act 2*.
`CCOc1ccccc1/C=C1/C(=O)NN(c2ccc(C)c(Cl)c2)C1=O` gave HePTP inhibitor 69*.
`CC(=O)c1cccc(NC(=O)c2ccc([N+](=O)[O-])c(C)c2)c1` gave HePTP inhibitor -12.
CCOc1cc(OCC)cc(C(=O)Nc2ccc(NC(=O)CC)cc2)c1 was read as HePTP inhibitor -8.
COc1cc([N+](=O)[O-])cc(C=C2C(=O)N(C)C(=O)N(C)C2=O)c1O was read as HePTP inhibitor 4.
For O=C1C2C(C(=O)N1/N=C/c1ccc(Cl)cc1Cl)C1C=CC2C12CC2 (centres undefined) the results were HePTP inhibitor 4.
COc1ccc(CN2CCN(C(=O)c3ccc(F)cc3)CC2)cc1Br was read as HePTP inhibitor 9.
Cc1sc(NC(=O)c2ccc3c(c2)OCO3)c(C(N)=O)c1C was read as HePTP inhibitor -10.
`O=C(N/N=C\c1cc(I)ccc1O)c1ccc(Br)cc1` gave HePTP inhibitor 103*.
For CCOc1cc([N+](=O)[O-])cc(/C=C2\SC(=S)N(C)C2=O)c1O the results were HePTP inhibitor 66*.
For CCOc1ccc(C(=O)Nc2ccc(OC(F)(F)F)cc2)cc1Br the results were HePTP inhibitor 8.
For CC(=O)Nc1nc(=S)ss1 the results were HePTP inhibitor 10, CD11b adhes enh -3, Mac1 fbg inh 9 and PLAP act 0.9.
Screening CCOc1ccccc1NC(=O)CN(c1ccc(C)cc1)S(=O)(=O)c1c(C)n[nH]c1C returned HePTP inhibitor 7, CD11b adhes enh 2, Mac1 fbg inh -4 and PLAP act 2.1*.
`Cc1cc(=O)[nH]c(-n2[nH]c(C)cc2=O)n1` gave PLAP act 2.2*.
Screening COc1ccc(CC(=O)Nc2ccc(-c3nc4ccccc4o3)c(O)c2)cc1OC returned HePTP inhibitor 89*.
Cc1ccc(-c2nc(-c3ccccn3)no2)cc1Cl was read as HePTP inhibitor 0, CD11b adhes enh -3, Mac1 fbg inh 71* and PLAP act 0.9.
For O=C(NNC(=O)C1CCCCC1)c1cnccn1 the results were PLAP act 2*.
C=CCN1C(=O)/C(=C/c2ccc(C)cc2)C(=O)NC1=S was read as HePTP inhibitor 9.
For Cc1cccc(NC(=O)COc2ccc3ccccc3c2)n1 the results were HePTP inhibitor -19.
Screening O=S(=O)(c1ccc2nc(Cc3cccc(C(F)(F)F)c3)[nH]c2c1)N1CCOCC1 returned HePTP inhibitor 10, CD11b adhes enh 0, Mac1 fbg inh 14 and PLAP act 1.
`N#C/C(=C\c1ccc(-c2ccccc2[N+](=O)[O-])o1)C(=O)Nc1cccc(Br)c1` gave HePTP inhibitor 8.
Screening Cc1nnc(NC(=O)c2cc(-c3cccs3)nc3ccccc23)s1 returned HePTP inhibitor 102*.
`COC(=O)c1cc(CSc2nc3ccc(C)cc3[nH]2)oc1C` gave HePTP inhibitor 1, CD11b adhes enh -8, Mac1 fbg inh 52* and PLAP act 1.5.
For CCOC(=O)N1CCC2(CC1)C(C#N)=C(N)Oc1n[nH]c(C)c12 the results were CD11b adhes enh -1, Mac1 fbg inh 25 and PLAP act 1.4.
Screening Cc1ccc(C(=O)O)cc1-n1c(C)ccc1C returned HePTP inhibitor 104*.
CCOc1ccc2c(c1)n(CO)c(=S)n2CO was read as HePTP inhibitor 1 and PLAP act 2.3*.
`N#CC1=C(N)SC(N)=C(C#N)C1CCC1CCCCC1` gave HePTP inhibitor -1, CD11b adhes enh -10, Mac1 fbg inh 101* and PLAP act 1.
Screening CCCCOc1ccc(C(=O)N2c3ccccc3CC2C)cc1 (centres undefined) returned HePTP inhibitor 104*.
`CC(c1nnc(SCC(=O)N2CC(=O)Nc3ccccc32)n1Cc1ccccc1)N(C)C` (centres undefined) gave CD11b adhes enh -1, Mac1 fbg inh 3 and PLAP act 2*.
For COc1cc(OC)cc(C(=O)N2CCN(Cc3cccc4ccccc34)CC2)c1 the results were HePTP inhibitor 0.
For COc1ccc2nc(NC(=S)N(C)C)sc2c1 the results were CD11b adhes enh -4, Mac1 fbg inh 60* and PLAP act 1.5.
Screening N#CC1=C(N)NC(SCc2ccc(F)cc2)=C(C#N)C12CCCCC2 returned HePTP inhibitor 5, CD11b adhes enh -6, Mac1 fbg inh 77* and PLAP act 0.6.
